Outcome and AC50 data for six compounds are collected here from PubChem BioAssay (EPA / NIEHS).

Read-out in test [1]: Interleukin-1 alpha (IL1a), IL1A (gene 3552)
The experiment in a line: BSK_LPS_IL1a: BioMAP Diversity Plus: LPS Assay for Interleukin-1 alpha (IL1a) Biomarker Activity (AID 2283080). Conditions: primary human HUVEC with PBMC; actives raise or lower the signal. The gist of the method:
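ELISA read-out of IL-1 alpha from a human primary vascular co-culture (endothelium plus PBMC) under LPS, sampled 24 hours post-dosing. Activity was fitted in both directions relative to DMSO controls.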

Read-out in test [2]: Monocyte Chemoattractant Protein-1 (MCP1), CCL2 (gene 6347)
The experiment in a line: BSK_LPS_MCP1: BioMAP Diversity Plus: LPS Assay for Monocyte Chemoattractant Protein-1 (MCP1) Biomarker Activity (AID 2283081).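 For AC50: secreted MCP-1 protein quantified by ELISA in culture supernatant.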 Particulars: primary human HUVEC with PBMC; actives raise or lower the signal. The gist of the method: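 Human endothelial–PBMC co-cultures were dosed with chemical, then LPS-driven MCP-1 levels were quantified by ELISA at 24 h. Activity in either direction was fitted versus DMSO negative control.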

Test [3] is described as follows: BSK_LPS_PGE2: BioMAP Diversity Plus: LPS Assay for Prostaglandin E2 (PGE2) Biomarker Activity (AID 2283082).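 For AC50: secreted prostaglandin E2 measured by ELISA in LPS-stimulated co-culture.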 Particulars: primary human HUVEC with PBMC; actives raise or lower the signal. The gist of the method: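 LPS-activated HUVEC/PBMC co-culture; cmpd dosed, 24 h; PGE2 by ELISA; bidirectional fit vs DMSO; SRB (0.1%, TCA-fixed, 560 nm) in parallel plates for overt cytotox.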

Read-out in test [4]: Macrophage colony-stimulating factor (MCSF), CSF1 (gene 1435)
As to the kind of experiment: BSK_LPS_MCSF: BioMAP Diversity Plus: LPS Assay for Macrophage colony-stimulating factor (MCSF) Biomarker Activity (AID 2283083). Particulars: primary human HUVEC with PBMC; actives raise or lower the signal. The gist of the method:
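ELISA readout of M-CSF after 24 h compound exposure in a human endothelial/PBMC co-culture. Activity, in either direction, is fitted relative to DMSO vehicle.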

Read-out in test [5]: Tissue Factor, F3 (gene 2152)
As to the kind of experiment: BSK_LPS_TissueFactor: BioMAP Diversity Plus: LPS Assay for Tissue Factor Biomarker Activity (AID 2283084). Conditions: primary human HUVEC with PBMC; actives raise or lower the signal. The gist of the method:
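ELISA signal for cell-surface Tissue Factor (CD142) was read 24 h after compound dosing of an LPS-stimulated human endothelial–PBMC primary co-culture. Gain or loss of signal was scored relative to DMSO.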

Read-out in test [6]: Tumor necrosis factor (Homo sapiens) (UniProt P01375)
The experiment in a line: BSK_LPS_TNFa: BioMAP Diversity Plus: LPS Assay for Tumour Necrosis Factor alpha (TNFa) Biomarker Activity (AID 2283085). Particulars: primary human HUVEC with PBMC; actives raise or lower the signal. The gist of the method:
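Read-out is ELISA of TNFa in primary human endothelial cell–PBMC co-cultures at 24 h after compound. Activity in either direction was fitted against DMSO.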

Read-out in test [7]: Vascular cell adhesion molecule 1 (VCAM1), VCAM1 (gene 7412)
As to the kind of experiment: BSK_LPS_VCAM1: BioMAP Diversity Plus: LPS Assay for Vascular cell adhesion molecule 1 (VCAM1) Biomarker Activity (AID 2283086). Particulars: primary human HUVEC with PBMC; actives raise or lower the signal. The gist of the method: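 HUVEC + PBMC co-culture, LPS system; compound 24 h; VCAM-1 by ELISA; bidirectional fit vs DMSO control; parallel SRB (0.1%, TCA-fixed, 560 nm) for cytotoxicity.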

Read-out in the next test: CD38, CD38 (gene 952)
The experiment in a line: BSK_SAg_CD38: BioMAP Diversity Plus: SAg Assay for CD38 Biomarker Activity (AID 2283087). Conditions: primary human HUVEC with PBMC; actives raise or lower the signal. The gist of the method:
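Human HUVEC plus PBMC co-culture stimulated with superantigen; CD38 measured by ELISA 24 h after chemical dosing. Fluorescence read-out, bidirectional fit against DMSO; cytotoxicity tracked in parallel by SRB and Alamar Blue.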

Read-out in another test: CD40, CD40 (gene 958)
The experiment in a line: BSK_SAg_CD40: BioMAP Diversity Plus: SAg Assay for CD40 Biomarker Activity (AID 2283088). Particulars: primary human HUVEC with PBMC; actives raise or lower the signal. The gist of the method: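 Compounds were dosed onto a human primary endothelial–PBMC co-culture, and after 24 h CD40 was quantified by ELISA using a fluorescence signal. Activity in either direction was fitted relative to DMSO.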

Read-out in a further test: CD69, CD69 (gene 969)
As to the kind of experiment: BSK_SAg_CD69: BioMAP Diversity Plus: SAg Assay for CD69 Biomarker Activity (AID 2283089).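 For AC50: cell surface CD69 protein quantified by ELISA with fluorescence detection.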 Particulars: primary human HUVEC with PBMC; actives raise or lower the signal. The gist of the method: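 Primary human vascular co-culture (umbilical vein endothelium with peripheral blood mononuclear cells) exposed to test chemical for 24 h. CD69 levels quantified by fluorescence ELISA; DMSO served as negative control for bidirectional fitting.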

Read-out in test [8]: Monocyte Chemoattractant Protein-1 (MCP1), CCL2 (gene 6347)
As to the kind of experiment: BSK_SAg_MCP1: BioMAP Diversity Plus: SAg Assay for Monocyte Chemoattractant Protein-1 (MCP1) Biomarker Activity (AID 2283090). Particulars: primary human HUVEC with PBMC; actives raise or lower the signal. The gist of the method: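 MCP-1 levels in the endothelial–PBMC SAg co-culture were quantified by ELISA at 24 h post-dosing; both increases and decreases versus DMSO scored. Cytotoxicity monitored by SRB total protein in parallel cultures.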

Read-out in test [9]: E-selectin (Homo sapiens) (UniProt P16581)
The experiment in a line: BSK_SAg_Eselectin: BioMAP Diversity Plus: SAg Assay for Eselectin Biomarker Activity (AID 2283091). Conditions: primary human HUVEC with PBMC; actives raise or lower the signal. The gist of the method: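 Co-culture: HUVEC + PBMC. Dose compound; 24 h. ELISA for E-selectin. Bidirectional fit vs DMSO.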

Read-out in test [10]: Monokine induced gamma interferon (MIG), CXCL9 (gene 4283)
As to the kind of experiment: BSK_SAg_MIG: BioMAP Diversity Plus: SAg Assay for Monokine induced gamma interferon (MIG) Biomarker Activity (AID 2283092). Conditions: primary human HUVEC with PBMC; actives raise or lower the signal. The gist of the method: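 Endothelial cells and PBMC were co-cultured, exposed to test chemicals, and sampled 24 h later. MIG was measured by ELISA, and responses were fitted in both directions relative to DMSO.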

Test [11] can be described thus: BSK_SAg_PBMCCytotoxicity: PBMC Cytotoxicity Assessment in the BioMAP Diversity Plus: SAg Assay (AID 2283093).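 For AC50: PBMC superantigen activated with SEB plus TSST-1 one hour after compound addition.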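 Note: PBMC viability measured as Alamar Blue reduction fluorescence at 546/580 nm; fitted both ways against DMSO so a hit may be loss or gain of signal.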 Particulars: primary human HUVEC with PBMC. The gist of the method:
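HUVEC/PBMC co-culture; PBMC exposed to chemical 1 h before SEB and TSST-1 activation (20 ng/mL each), incubated 90 h, then Alamar Blue 6 h, fluorescence 546/580 nm. Bidirectional fit versus DMSO baseline.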

Read-out in test [12]: Interleukin-8 (IL8), CXCL8 (gene 3576)
As to the kind of experiment: BSK_SAg_IL8: BioMAP Diversity Plus: SAg Assay for Interleukin-8 (IL8) Biomarker Activity (AID 2283094). Particulars: primary human HUVEC with PBMC; actives raise or lower the signal. The gist of the method:
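ELISA read-out of IL-8 in a primary human vascular co-culture (umbilical vein endothelium plus PBMC), taken 24 h after compound addition. Values derive from bidirectional fits against DMSO negative controls.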

Test [13] is described as follows: BSK_SAg_Proliferation: Cell Proliferation Assessment in the BioMAP Diversity Plus: SAg Assay (AID 2283095).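 Note: relative cell number as total protein by SRB absorbance in sub-confluent culture.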 Particulars: primary human HUVEC with PBMC. The gist of the method: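 Cells (endothelium plus PBMC, human primary) were dosed with chemical, cultured 96 h, fixed in 10% TCA and stained with 0.1% SRB. Absorbance at 560 nm gave relative protein, fitted bidirectionally relative to DMSO.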

Test [14] in a line: BSK_SAg_SRB: Viability Assessment in the BioMAP Diversity Plus: SAg Assay (AID 2283096).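 Note: cells read one day after compound addition; hits may be either gain or loss of signal compared with DMSO.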 Conditions: primary human HUVEC with PBMC. The gist of the method: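 Human umbilical vein endothelial cells co-cultured with PBMC, read 24 h after compound dosing. Total protein measured by sulforhodamine B staining (0.1% SRB after 10% TCA fixation, absorbance 560 nm); bidirectional fit versus DMSO baseline.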

Values joined by “and” are separate entries in the source; they are usually repeats but may differ in a detail not shown here. Identical values can stand only once. More than one record can exist for a structure, and the calls need not agree. Active and inactive are the calls of the source. Rule for the calls: active = hit-call score of the fitted dose curve at least 0.9, where 1 is the maximum; inactive = score below 0.9.

Chain of Tumor necrosis factor (Homo sapiens) (P01375 whole entry, looked up): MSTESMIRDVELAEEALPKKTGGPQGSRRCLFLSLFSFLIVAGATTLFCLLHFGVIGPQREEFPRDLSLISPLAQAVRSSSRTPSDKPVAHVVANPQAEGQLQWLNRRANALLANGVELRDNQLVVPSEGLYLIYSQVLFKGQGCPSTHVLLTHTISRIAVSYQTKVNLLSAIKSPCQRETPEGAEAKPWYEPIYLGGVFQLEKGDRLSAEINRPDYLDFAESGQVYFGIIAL
Chain of E-selectin (Homo sapiens) (P16581 whole entry, looked up): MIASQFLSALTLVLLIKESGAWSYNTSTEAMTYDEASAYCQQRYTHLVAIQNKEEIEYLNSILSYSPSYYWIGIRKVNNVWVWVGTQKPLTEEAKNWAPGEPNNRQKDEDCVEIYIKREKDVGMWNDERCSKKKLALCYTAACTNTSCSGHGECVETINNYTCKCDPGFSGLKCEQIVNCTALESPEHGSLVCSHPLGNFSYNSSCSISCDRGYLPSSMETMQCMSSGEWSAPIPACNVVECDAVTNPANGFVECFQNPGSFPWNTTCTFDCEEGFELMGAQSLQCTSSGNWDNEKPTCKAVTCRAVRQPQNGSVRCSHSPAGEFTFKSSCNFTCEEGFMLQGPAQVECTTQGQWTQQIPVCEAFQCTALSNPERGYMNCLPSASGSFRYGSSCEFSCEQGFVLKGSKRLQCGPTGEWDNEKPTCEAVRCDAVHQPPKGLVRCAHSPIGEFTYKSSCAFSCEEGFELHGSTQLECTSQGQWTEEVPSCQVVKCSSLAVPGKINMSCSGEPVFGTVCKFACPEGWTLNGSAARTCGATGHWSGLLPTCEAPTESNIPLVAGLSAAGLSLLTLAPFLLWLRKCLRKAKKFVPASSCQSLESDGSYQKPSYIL

For the compound `C=CC(=O)OCC(F)(F)C(F)(F)C(F)(F)C(F)(F)C(F)(F)C(F)(F)C(F)(F)F`, the outcome in test [1], in [2], in [3], in test [4], in [5] and in test [6] was inactive. Also, the outcome in [7] is “inactive”; with CD38, CD38 (gene 952) it was “inactive”; in the test with CD40, CD40 (gene 958), “inactive”; with CD69, CD69 (gene 969), “inactive”; in test [8] it was “inactive”; in test [9], “inactive”. Also, the outcome in test [10], in [11], in test [12], in [13] and in [14] was inactive. The AC50 in test [13] was 20 µM (active).

In the case of `O=C(O)C(F)(F)C(F)(F)F`, the result in test [1], in test [2], in [3], in test [4], in [5] and in test [6] was inactive. Besides, the outcome in [7] is “inactive”; in the test with CD38, CD38 (gene 952), “inactive”; in the test with CD40, CD40 (gene 958), “inactive”; in the test with CD69, CD69 (gene 969), “inactive”; in test [8], “inactive”; in test [9], “inactive”. The result in [10], in test [11], in test [12], in test [13] and in [14] was inactive.

Consider `OCCCC(F)(F)C(F)(F)C(F)(F)F`, for which the outcome in test [1], in test [2], in test [3], in test [4], in [5] and in test [6] was inactive. The outcome in [7] was “inactive”; with CD38, CD38 (gene 952) it was “inactive”; in the test with CD40, CD40 (gene 958), “inactive”; with CD69, CD69 (gene 969) it was “inactive”; in test [8] it was “inactive”; in test [9], “inactive”. The result in [10], in test [11], in [12], in test [13] and in test [14] was inactive.

Take `O=C(O)C(F)(F)C(F)(F)C(F)(F)C(F)(F)C(F)(F)C(F)(F)C(F)(F)C(F)(F)C(F)(F)C(F)F`: the AC50 in [1] was 54.9 µM (active); in test [2], 41.1 µM (active) and 44.3 µM (active); in test [3], 42.6 µM (active) and 48.8 µM (active); in [7] it was 52.5 µM (active) and 46.9 µM (active); with CD38, CD38 (gene 952), 48.3 µM (active) and 46.3 µM (active); with CD40, CD40 (gene 958) it was 41.9 µM (active) and 44.6 µM (active). For the same compound, the AC50 with CD69, CD69 (gene 969) was 37.6 µM (active) and 47.3 µM (active); in test [8] it was 44.9 µM (active) and 46 µM (active); in [9], 54.2 µM (active); in test [12], 41.6 µM (active) and 47.9 µM (active); in test [13], 47.8 µM (active) and 54.6 µM (active); in test [14], 47.3 µM (active) and 45.8 µM (active). Moreover, the outcome in test [1], in [4], in test [5], in [6], in test [9] and in test [10] was inactive. In addition, in [11], the result was inactive.

Consider `FC(F)(F)C(F)(F)C(F)(F)C(F)(F)CCI`, for which the result in [1], in test [2], in test [3], in [4], in test [5] and in test [6] was inactive. Further, the outcome in [7] is “inactive”; with CD38, CD38 (gene 952) it was “inactive”; with CD40, CD40 (gene 958), “inactive”; with CD69, CD69 (gene 969), “inactive”; in test [8], “inactive”; in [9], “inactive”. Besides, the result in test [10], in test [11], in test [12] and in test [14] was inactive. Besides, the figures for the AC50 in [11] and in test [13] were 41.9 µM (active) and 30 µM (active), respectively.

For the compound `CCc1c(Br)c(Br)c(Br)c(Br)c1Br`, the result in test [1], in [2], in [3], in test [4], in [5] and in [6] was inactive. Further, the outcome is “inactive” in test [7]; “inactive” in the test with CD40, CD40 (gene 958); “inactive” in the test with CD69, CD69 (gene 969); “inactive” in test [8]; “inactive” in [9]; “inactive” in [10]. The outcome in test [11], in test [12], in test [13] and in test [14] was inactive. For the same compound, the AC50 in the test with CD38, CD38 (gene 952) was 20 µM (active).

What is called AC50 is the concentration giving half of the maximal activity seen.
